TR SRC2 fluor cs: Texas Red fluorescence interference in TRb-SRC2 counter-screen; TRb/SRC2 Texas Red total fluorescence interference; Potency, µM (titrated, usually from 106 µM); 0.29% of 280,000 active; AID 1479; active = well fitted curve in either direction with a large enough effect; inconclusive = small, poorly fitted or top-dose-only effect
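Human TRβ ligand-binding domain (0.6 uM) and Texas Red SRC2 peptide (20 nM) in Tris buffer with 1 uM T3 and 5% DMSO were incubated with pinned compound for 5 hr at ambient temperature. Total fluorescence was computed as S + 2P (555/632 nm).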
TRb-SRC2 inh: disrupts binding of human TR beta to SRC2 | P10828 | TRbeta-SRC2 peptide binding, fluorescence polarization; receptor liganded with 1 µM T3 | Potency, µM (highest dose often 106 µM), usual class: inhibitors | 0.065% of 280,000 active; also: nearly all actives have a fitted effect of over 50% in size
Target sequence (P10828 whole entry, looked up): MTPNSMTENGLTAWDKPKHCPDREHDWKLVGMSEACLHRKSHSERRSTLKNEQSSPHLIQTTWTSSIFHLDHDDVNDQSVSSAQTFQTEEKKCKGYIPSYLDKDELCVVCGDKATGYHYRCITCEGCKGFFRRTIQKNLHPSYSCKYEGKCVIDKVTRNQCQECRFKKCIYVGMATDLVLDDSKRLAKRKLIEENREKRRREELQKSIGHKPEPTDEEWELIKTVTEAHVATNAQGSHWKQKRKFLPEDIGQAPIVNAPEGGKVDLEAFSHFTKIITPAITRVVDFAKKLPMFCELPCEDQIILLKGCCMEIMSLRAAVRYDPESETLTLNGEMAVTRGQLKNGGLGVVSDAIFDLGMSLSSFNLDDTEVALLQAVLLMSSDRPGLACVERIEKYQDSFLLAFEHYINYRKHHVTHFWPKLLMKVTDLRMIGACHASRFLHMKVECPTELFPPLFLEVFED
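Quantitative HTS by FP: 0.6 uM TRb LBD, 20 nM labeled SRC2 20-mer, 1 uM T3, 5% DMSO; 5 hr ambient incubation; % activity per concentration and potencies from concentration series.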
Tau fluor cs: counter-screen for tau fibril formation inhibitors | tau K18 P301L Alexa594 fluorescence, heparin fibrillization | Potency, µM (series often up to 57.7 µM) | 0.93% of 280,000 active | AID 1463; also: nearly all actives have a fitted effect of over 55% in size
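Human K18 P301L tau (15 uM unlabeled plus 0.24 uM Alexa 594-labeled, final) in 100 mM sodium acetate pH 7 was mixed with compound and 20 uM heparin and incubated 6 hr at 37 C.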
RGS12 GoLoco inh: inhibitors of human Gai1-RGS12 GoLoco interaction (red fluorophore); P63096; Gai1:RGS12 GoLoco peptide FP, rhodamine, 10 min; AID 880; Potency, µM (highest dose often 61.6 µM), most hits filed as inhibitors; 0.44% of 230,000 active; active = well fitted inhibition curve with a large enough effect, not every such curve was filed as active; inactive = no such curve, though single readings can be large or run the other way; also: nearly all actives have a fitted effect of over 30% in size
Tau FP inhib: blocks human tau fibril formation measured by polarization; K18 P301L tau heparin fibrillization, Alexa594 FP, 6 h; Potency, µM (titrated, usually from 57.7 µM), actives largely listed as inhibitors; 0.39% of 280,000 active; AID 1468; also: nearly all actives have a fitted effect of over 55% in size
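Steps: dispense K18 P301L tau (15 uM plus 0.24 uM Alexa 594 tracer, final) in pH 7 sodium acetate; add compound; add heparin (20 uM final); incubate 6 hr, 37 C; add ThT (30 uM final); after 1 hr ambient, read FP.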
Tau fibril ThT: tau fibrillization inhibition (ThT binding). Potency, µM (highest dose often 57.4 µM), actives largely listed as inhibitors. 2.1% of 270,000 active. P10636. recombinant tau K18 P301L, heparin-induced fibrillization, ThT fluorescence; also: nearly all actives have a fitted effect of over 55% in size
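Using a mix of unlabeled (15 uM) and Alexa 594-labeled (0.24 uM) tau K18 P301L, heparin-triggered fibrillization over 6 hr at 37 C was scored by ThT fluorescence.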
Each line names hits and unclear results; the compound was inactive in the other large screens; [ ] = remark or other dose. Rows were chosen to be rich in hits. Some 3.1% of all compounds tested hit in one or more screens of this group. Unless noted, calls follow the shape of the dose curve; as a rule, active = well fitted curve in the direction sought with a large enough effect; inconclusive = small, poorly fitted or top-dose-only effect, or another doubt; inactive = no such curve, though single readings can be large; an effect the other way counts as inactive or inconclusive.

CC(=O)Nc1ccc(N2N=C(C)C(N=Nc3ccccc3)C2=O)cc1 (stereo not drawn)	Tau fibril ThT 4.47µM
CCCN1C(=O)/C(=C2\SC(N3CCCCC3)=NC2=O)c2ccccc21	Tau fluor cs inconclusive, Tau fibril ThT 15.8µM
Cc1ccc(C(=O)NC(C#N)=C(Cl)Cl)cc1	Tau FP inhib inconclusive, Tau fibril ThT 25µM
Cc1cc(NS(=O)(=O)c2ccc(NC(=O)/C=C/c3ccc(C)o3)cc2)nc(C)n1	Tau fibril ThT inconclusive
C[n+]1cccc(CNC(=O)/C=N/O)c1	RGS12 GoLoco inh 14µM
